What is called inhibition is how much of the control response was suppressed.

The source made the active and inactive calls. No rule for the calls is given here.

The target in the experiment is Pantothenate synthetase (Mycobacterium tuberculosis (strain ATCC 25618 / H37Rv)) (UniProt P9WIL5). Kind of experiment: Coupled enzyme confirmation of inhibitors against recombinant Mtb PanC (AID 375).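 Also: 0% = full reaction with vehicle and 100% = no enzyme background.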 Particulars: coupled enzyme assay; at 10 µM, active compounds read high.
Sequence of Pantothenate synthetase (Mycobacterium tuberculosis (strain ATCC 25618 / H37Rv)) (P9WIL5 whole entry, looked up): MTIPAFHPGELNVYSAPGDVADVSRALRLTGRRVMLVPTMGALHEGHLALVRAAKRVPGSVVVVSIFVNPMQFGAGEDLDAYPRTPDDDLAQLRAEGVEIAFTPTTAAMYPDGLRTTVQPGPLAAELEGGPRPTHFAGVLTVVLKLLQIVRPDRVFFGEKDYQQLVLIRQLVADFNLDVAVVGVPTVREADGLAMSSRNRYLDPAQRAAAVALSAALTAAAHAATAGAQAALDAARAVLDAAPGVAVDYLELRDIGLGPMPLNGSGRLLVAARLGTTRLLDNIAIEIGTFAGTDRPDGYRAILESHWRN
With `O=C(CSc1nnc(-c2ccccc2)c(-c2ccccc2)n1)N1CCOCC1`, the inhibition was 0% (inactive).
Consider `O=C(NC1CCCCCC1)c1c(F)c(F)c(F)c(F)c1F`, for which the inhibition is 4% (inactive).
The value for `CCOC(=O)CSc1nc2cc(C(=O)N3CCC(C(N)=O)CC3)ccc2c(=O)n1-c1ccccc1` was 0% (inactive); that for `CCCCNC(=O)OC(C)CNC(=O)Oc1cccc(C)c1` (centres undefined) was 0% (inactive); that for `COc1ccc(/C=C/C(=O)Nc2ccccc2C(=O)O)cc1OC` was 0% (inactive).
The value for `O=C(NCc1ccccn1)c1ccc2nc(-c3ccco3)c(-c3ccco3)nc2c1` was 1% (inactive); that for `CCC(=O)N1CCNC(=O)C1CC(=O)Nc1ccc(C)c(Cl)c1` (centres undefined) was 0% (inactive); that for `Cn1c(=O)cc(OCC(=O)NCCCN2CCN(Cc3ccccc3)CC2)c2ccccc21` was 0% (inactive).
As to `O=C1CCNc2cc3ccccc3cc21`, the inhibition was 3% (inactive).
On to `Cc1ccc(-n2nc3cc(Cl)c(NC(=O)c4ccco4)cc3n2)cc1`, for which the inhibition was 3% (inactive).
On to `COc1ccc2cc(CN(CCO)C(=O)c3ccccc3F)c(=O)[nH]c2c1`, for which the inhibition is 5% (inactive).
As to `COc1ccc(OCC(=O)Nc2cccc3ncccc23)cc1`, the inhibition was 2% (inactive).
On to `CN1C(=O)C(O)(CC(=O)c2ccc(F)cc2)c2cc(Br)ccc21` (centres undefined), for which the inhibition is 0% (inactive).
For the molecule `Cc1ccc(CSc2nc3c(c(=O)[nH]2)CCC3)cc1`, the inhibition is 1% (inactive).
Under `COc1cc(OC)cc(-n2nnnc2SCC(=O)N2CCCC2)c1` stands 0% (inactive); under `O=C(O)c1ccc(COc2c(F)c(F)c(F)c(F)c2F)o1`, 0% (inactive); under `Cc1c(NS(=O)(=O)c2ccc3c(c2)n(C)c(=O)n3C)c(=O)n(-c2ccccc2)n1C`, 2% (inactive).
Under `COc1ccc(S(=O)(=O)Cc2ccc(C(=O)N3CCN(Cc4ccccc4)CC3)o2)cc1` stands 0% (inactive); under `Cc1nc(CCNS(=O)(=O)c2cccs2)cs1`, 0% (inactive).
The value for `O=C(Nc1cc(Cl)ccc1Cl)c1noc2c1CCCC2` was 2% (inactive); that for `CC1(C)CC(=O)C(C#N)=C(NCCCO)C1` was 0% (inactive).
`O=C(COC(=O)c1ccccc1Oc1ccccc1)NC1CCS(=O)(=O)C1` (centres undefined): the inhibition is 0% (inactive).
Under `COc1cccc(N2CCN(c3ncnc4c3[nH]c3ccc(F)cc34)CC2C)c1` (centres undefined) stands 0% (inactive); under `CC(=O)c1cccc(-n2nnnc2SCC(=O)N2CCCC2)c1`, 5% (inactive); under `NS(=O)(=O)c1ccc(NC(=O)N[C@@H](Cc2ccccc2)C(=O)O)cc1`, 0% (inactive).
The value for `CCc1c(C)nc2ncnn2c1NCCc1ccc(OC)c(OC)c1` was 0% (inactive); that for `CCCCn1c(CN2CCN(CCO)CC2)nc2ccccc21` was 0% (inactive).
The value for `Clc1ccc(Nc2ncnc3c2cnn3-c2ccccc2)cc1` was 6% (inactive); that for `COc1ccccc1-n1c(C)nnc1SCC(=O)Nc1cccc(C(C)=O)c1` was 0% (inactive); that for `S=C(c1cccs1)N1CCCC1` was 0% (inactive).
On to `O=C(CSc1nnnn1-c1ccccc1)c1cc2ccccc2oc1=O`, for which the inhibition is 0% (inactive).
Consider `COc1cccc(OC)c1C(=O)N1CCOCC1`, for which the inhibition was 12% (inactive).
Under `Cc1cc(NC(=O)c2ccccc2Oc2ccccc2)no1` stands 12% (inactive).
The value for `COc1ccc(C(=O)Nc2ccc(S(=O)(=O)Nc3nccnc3OC)cc2)cc1OC` was 0% (inactive).
For the molecule `N#Cc1nc(-c2ccco2)oc1N1CCN(c2cccc(Cl)c2)CC1`, the inhibition is 6% (inactive).
The value for `CC1(C)Cc2c(c(N3CCOCC3)nc3sc(C#N)c(N)c23)CS1` was 0% (inactive).
Under `C=COCCNC(=O)Nc1ccc(Cl)c(Cl)c1` stands 0% (inactive); under `O=C(NCc1ccccc1)N[C@@H](Cc1ccccc1)C(=O)O`, 1% (inactive).
For `COc1ccc(-c2cc3c(=O)n(CC(=O)NC4CCN(Cc5ccccc5)CC4)ncn3n2)cc1`, the inhibition is 1% (inactive).

Values taken from PubChem BioAssay.
